# From PubChem BioAssay
# Pf apPOL block: Pf-apPOL DNA polymerase inhibition; Recombinant Pf-apPOL, molecular beacon fluorescence, 1.5 h; inhibition, % at 10 µM; 210,000 compounds, 0.25% hits; AID 1794808
# mHTT CaM bind: inhibitors of human mutant huntingtin-calmodulin interaction. AlphaScreen His-mHTT/GST-CaM binding, luminescence. inhibition, % at 15 µM. 190,000 compounds, 3.6% hits. AID 1671202;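 also: 0% = both proteins with DMSO and 100% = one protein alone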
# The depositor's hits bear a star; x = not tested or not shown. This excerpt belongs to a sample that is enriched for hits. Rule as the data show it: active = inhibition above about 50%; inactive = the rest.
SMILES,Pf apPOL block,mHTT CaM bind
COc1ccccc1C(=O)N1CSCC1C(=O)NCCc1cscn1 (centres undefined),-2.8,1.3
Cc1ccc(CNS(=O)(=O)c2ccc(F)c(C(=O)Nc3cc(C)ccc3C)c2)cc1,32.8,-3.0
COc1cccc(/C=C2/N=C(c3ccc([N+](=O)[O-])cc3)OC2=O)c1OC,1.5,-1.0
CC1(C)CC(=O)c2c(-c3ccccc3)n[nH]c2C1,-6.1,-0.3
Cc1cc(C(c2cc(C)c(N)c(C)c2)c2ccco2)cc(C)c1N,-3.0,46.0
COc1cccc(C2=CC(c3ccc(OC)cc3OC)n3ncnc3N2)c1 (centres undefined),-9.4,22.0
OC(CNCCc1ccccc1)Cn1c2ccc(Br)cc2c2cc(Br)ccc21 (centres undefined),x,100.2*
CCOc1ccc(/C=C2\C(=O)ON=C2C)cc1OC,0.7,64.0*
COc1ccc(CNC(=O)C2CC(=O)N(c3cccc(NC(C)=O)c3)C2)cc1OC (centres undefined),-3.3,0.2
CCN1c2cc(C)ccc2-n2cccc2C12CCN(C(=O)c1ccccc1OC)CC2,-4.0,8.5
CCn1ccc2oc(C)c(C(=O)NCc3cc(C)ccc3C)c2c1=O,-1.9,4.5
CCOc1cccc(C(Nc2ccccn2)c2ccc3ccc(C)nc3c2O)c1 (centres undefined),-1.4,59.0*
COc1cccc(COC2CCCN(C(=O)c3cccs3)C2)c1 (centres undefined),-3.2,-3.9
CCOC(=O)N1CCN(C(=O)c2ccc3nc(-c4ccco4)c(-c4ccco4)nc3c2)CC1,1.1,-2.9
COc1cccc(CN2CCc3c([nH]c4ccccc34)C2)c1OC,5.2,18.5
COc1ccc(Br)cc1C=C1Oc2c(ccc(O)c2CN2CCN(CCO)CC2)C1=O,-1.2,24.8
COC(=O)c1ccc(C(=O)OC)c(NC(=O)N2CC3CCCN3c3ccccc32)c1 (centres undefined),-0.4,57.6*
CC(C)(C)C(=O)C=C1Nc2ccccc2SC1(O)CC(=O)C(C)(C)C (centres undefined),x,51.1*
COc1ccc(N=C(N)C(C#N)=Cc2[nH]c3ccccc3c2O)cc1,2.5,69.0*
COc1cc(C=Nc2ccc(Cl)c(Cl)c2)ccc1O,2.6,2.0
COc1ccccc1N1CCN(CC(O)COc2ccccc2C(C)(C)C)CC1 (centres undefined),-2.2,19.4
O=S(=O)(c1ccc(C2Nc3c(Cl)cc(Cl)cc3C3C=CCC32)cc1)N1CCOCC1 (centres undefined),-5.1,26.0
CCOc1ccc(N=c2scc(-c3ccc(Cl)s3)n2CCCO)cc1,-1.8,35.0
Cc1ccc(NC(=O)CN2CCC(C(=O)Nc3ccc(OC(F)(F)F)cc3)CC2)c(C)c1,-9.8,-5.6
O=C(Nc1cc(-c2ccccn2)no1)c1ccccn1,-9.8,100.0*
SMILES,Pf apPOL block,mHTT CaM bind
O=C(Cc1nc(-c2ccccn2)n[nH]1)Nc1cccc(Cl)c1,-11.5,99.4*
CCCn1cnc2c1c(=O)n(C(C)C)c(=O)n2-c1ccc(F)c(F)c1,0.9,2.9
O=C1CCC(=O)N1c1ccc(Nc2ccc3c(c2)CCC3)c([N+](=O)[O-])c1,-13.5,74.0*
CCOc1cc(/C=C2/C(=O)ON=C2C)ccc1OCc1ccc(Br)cc1,11.3,13.0
O=C(NC1CC1)c1ccccc1OCC1CCN(C(=O)C2(c3ccccc3)CC2)CC1,4.3,6.0
O=C1CC(c2ccccc2)CC2=C1C(c1ccc(F)cc1)Nc1ccccc1N2 (centres undefined),-13.1,11.0
O=C(Cc1nc(-c2ccccc2)n[nH]1)Nc1ccc(F)cc1,2.1,-2.6
Cn1nc(C(=O)NCc2ccc(F)cc2)c2c1CCN(C(=O)COc1ccc(F)cc1)C2,-8.9,81.3*
Cc1ccc2[nH]c3c(c2c1)CCCC3NCc1ccc(F)cc1 (centres undefined),15.8,57.0*
Cc1c(NC(=O)CC(C)C)cccc1-c1nc2cc(Cl)ccc2o1,-3.3,-2.5
CCCC(=O)N1CCC(O)(c2ccccc2)C(N2CCCC2)C1 (centres undefined),-11.2,5.9
COc1cc(/C=C2/C(=O)ON=C2C)ccc1OCCc1ccccc1,0.4,20.0
CCOc1c(Br)cc(/C=C2\C(=O)NN(c3ccc(F)c(Cl)c3)C2=O)cc1OC,1.1,81.0*
COc1cc(OC)c(OC)cc1/C=C1/N=C(c2ccc(OC)c([N+](=O)[O-])c2)OC1=O,-2.0,-1.0
Cc1c(NC(=O)C2CCC2)cccc1-c1nc2cc(Cl)ccc2o1,-3.2,2.0
CC1CCN(Cc2cc(Br)c(O)c3ncccc23)CC1,-6.6,100.0*
CCOc1ccc(/C=C2\C(=O)NN(c3cccc(Br)c3)C2=O)cc1OCC,-2.2,5.0
CN(CC(=O)N1CCCC1)S(=O)(=O)c1ccc(Cl)cc1,51.3*,-4.2
COc1ccc(N2C(c3ccsc3)=Cc3cc4c(cc3C2c2c[nH]c3ccccc23)OCO4)cc1 (centres undefined),-8.6,70.5*
COc1ccc(C2SCC(=O)N2CCc2ccc(OC)c(OC)c2)c(OC)c1 (centres undefined),13.5,6.0
CCCNC(=O)CC1CCN(S(=O)(=O)c2ccc(Cl)s2)CC1,1.6,-9.1
Cc1cccc(NC(=O)C2CCc3sc(C(=O)N(C)C)cc3C2)c1 (centres undefined),-0.4,5.7
CCOC(=O)c1ccccc1NC(=O)N1CCOc2ccc(C)cc21,-1.1,-47.0
COc1ccc(C2CC(c3ccccc3O)=NC3(CCN(C(C)C)CC3)N2)cc1OC (centres undefined),-7.4,38.3
CC(=O)N(C1=C(N2CCOCC2)C(=O)c2ccccc2C1=O)c1ccccc1,-0.2,19.8
SMILES,Pf apPOL block,mHTT CaM bind
S=C1NC2(CCCC2)NN1c1ccccc1,9.0,x
CN(C)c1ccc(/C=C/C=C/c2cc[n+](C)cc2)cc1,-13.5,60.0*
COc1ccc2c(c1)c(CC(=O)NCc1cccnc1)c(C)n2C(=O)c1ccc(Cl)cc1,-3.7,58.0*
CN1CCN(C(=N)C(C#N)=Cc2[nH]c3ccccc3c2O)CC1,1.2,24.0
O=c1cc(-c2ccccc2)oc2c(CN3CCCCC3)c(O)c(CN3CCCCC3)c(O)c12,2.7,39.1
O=S1(=O)c2ccc(N3CCCC3)cc2Oc2ccccc2CN1Cc1cn(Cc2ccc(Cl)cc2)nn1,-4.8,-1.6
CCc1cc(-c2onc(C)c2-c2ccc(OC)cc2)c(O)cc1OC,-3.4,20.0
Oc1ccc(Cl)cc1C1=NNC(c2ccc(Br)cc2)C1 (centres undefined),-1.2,75.0*
CCCNC(=O)c1ccc(-n2cc(CNC(C)=O)cn2)cc1,-1.1,-3.9
COc1cccc(C(=O)N2CC3CC(NC(=O)c4cccs4)C2C3)c1OC (centres undefined),-2.0,-2.2
CCN1c2cc(C)ccc2-n2cccc2C12CCN(C(=O)Nc1ccc(OC)cc1)CC2,-1.2,56.1*
Fc1cc(F)c2nc(NCC3CCCO3)sc2c1 (centres undefined),-14.7,-13.3
CCc1cc2c(=O)c(-c3nc4ccccc4n3C)c(COCC(=O)O)oc2cc1OC(=O)C(C)(C)C,-3.0,51.4*
COc1cccc(C2C3CN(Cc4ccccc4)CC=C3C(C(=O)O)=C(N)C2(C#N)C#N)c1 (centres undefined),93.7*,47.0
Cc1ccnc(NC(=O)c2cc(I)ccc2Cl)c1,-3.2,-10.7
